The values that follow come from PubChem BioAssay (NCATS).

Structures are written as SMILES. Values without a mark were called inactive. Records with an inconclusive call do not appear. Calls of active or inactive are those of the source. The call rests on the fitted dose curve; in most records, active means well fitted curve in the direction sought with a large enough effect; inconclusive means small, poorly fitted or top-dose-only effect, or another doubt; inactive means no such curve, though single readings can be large; an effect the other way counts as inactive or inconclusive.

Chain of Cytochrome P450 2D6 (Homo sapiens) (P10635 whole entry, looked up): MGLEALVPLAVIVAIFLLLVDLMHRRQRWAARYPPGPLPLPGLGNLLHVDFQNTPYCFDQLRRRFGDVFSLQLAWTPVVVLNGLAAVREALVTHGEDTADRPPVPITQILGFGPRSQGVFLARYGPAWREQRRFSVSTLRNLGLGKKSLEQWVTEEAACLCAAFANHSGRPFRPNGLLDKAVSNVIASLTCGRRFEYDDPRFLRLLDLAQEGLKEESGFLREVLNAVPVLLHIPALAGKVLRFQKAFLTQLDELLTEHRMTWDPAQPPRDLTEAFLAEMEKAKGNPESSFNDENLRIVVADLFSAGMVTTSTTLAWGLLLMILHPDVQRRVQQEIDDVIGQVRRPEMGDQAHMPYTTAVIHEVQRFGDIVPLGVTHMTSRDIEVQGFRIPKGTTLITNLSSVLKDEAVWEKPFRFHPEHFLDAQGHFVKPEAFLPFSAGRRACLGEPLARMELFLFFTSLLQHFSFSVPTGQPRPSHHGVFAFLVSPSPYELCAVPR

In the first test the target is Cytochrome P450 3A4 (Homo sapiens) (UniProt P08684). In words: qHTS Assay for Activators of Cytochrome P450 3A4 (AID 885). Further: nearly all actives have a fitted effect of over 65% in size. To be noted: recombinant CYP3A4, Luciferin-PPXE luminescence, 60 min; series mostly up to 57.1 µM; activity change, positive = activation: at the top concentration. Summed up: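 Steps: enzyme/substrate mix dispensed; compound added, 10 min RT; NADPH regeneration solution added, 60 min RT; luciferin detection buffer stops reaction; 20 min later luminescence measured.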
Chain of Cytochrome P450 3A4 (Homo sapiens) (P08684 whole entry, looked up): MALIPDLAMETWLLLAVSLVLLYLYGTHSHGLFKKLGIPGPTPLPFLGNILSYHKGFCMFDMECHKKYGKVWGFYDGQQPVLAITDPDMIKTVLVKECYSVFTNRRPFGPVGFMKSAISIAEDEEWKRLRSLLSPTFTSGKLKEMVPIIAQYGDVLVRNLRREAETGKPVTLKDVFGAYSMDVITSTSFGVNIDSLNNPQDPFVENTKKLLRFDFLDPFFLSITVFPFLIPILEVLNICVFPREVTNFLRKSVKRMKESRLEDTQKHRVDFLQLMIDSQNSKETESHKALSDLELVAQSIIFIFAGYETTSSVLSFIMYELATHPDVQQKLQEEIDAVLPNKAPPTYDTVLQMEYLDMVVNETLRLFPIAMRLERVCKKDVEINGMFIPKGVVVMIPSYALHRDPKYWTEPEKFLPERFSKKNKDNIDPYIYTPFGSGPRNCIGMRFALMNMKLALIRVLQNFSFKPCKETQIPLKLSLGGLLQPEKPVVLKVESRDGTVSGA
Turning to `COC(=O)[C@@H]1C[C@@]2(O)[C@H](O)[C@H](O)[C@H](O)C[C@H]2N1Cc1ccccc1OS(=O)(=O)c1ccc(C)cc1`, the “activity change, positive = activation” value is -99.5%. On the same count and under the same terms, for `Nc1ccccc1C(=O)/C=C\c1ccc2c(c1)OCO2` the value was -84.3% [at 11.4 µM]; for `CC1(C)CC(=O)c2c(oc3cc4c(cc23)OCO4)C1`, -90.4%; for `CCC1=C(OC(=O)N(CC)CC)N2C(=O)OC(=NCCc3c[nH]c4ccccc34)[C@]2(Cc2ccccc2)[C@H]2C1=CC[C@H]1C(=O)N(CC)C(=O)[C@H]12`, -93.8%.

`C/C(CCN1CCc2nc(-c3ccccc3)c(-c3ccccc3)cc2C1)=N\O[C@@H](C)CN1CCCCc2nc(C)c(C)cc21`: the activity change, positive = activation is -84.8% [at 11.4 µM]. Still for that read-out and setting: the same measure for `C=CCOC(=O)C(C(C)=O)C(NC(=O)OC)c1cccc(F)c1` (centres undefined): -72.4% [at 11.4 µM].

Take `OCC1OC(c2ccc3c(c2)OCO3)C=CC1Oc1cc(Cl)cc(Cl)c1` (centres undefined): the activity change, positive = activation is -90.6% [at 11.4 µM]. Consider `COC(=O)N1[C@H](Cc2ccccc2)C=C[C@]1(C)C(=O)NCc1ccc(N(C)C)cc1`, for which the “activity change, positive = activation” value was -77.3%. Regarding `CO/N=C(/C)CCC(=O)OC[C@@H]1O[C@H](C#Cc2ccccc2)C=C[C@@H]1Oc1ccc(C)cc1`, the activity change, positive = activation was -90.5% [at 11.4 µM]. Take `C=C(C)C(O)/C=C/c1ccc(OC)cc1` (centres undefined): the activity change, positive = activation was -85.8% [at 11.4 µM]. As for `COC(=O)C/C=C\[C@@H](C)[C@@H](/C=N\OC[C@@H](O)COCc1ccco1)NS(=O)(=O)c1ccc(C)cc1`, the activity change, positive = activation was -107% [at 11.4 µM]. Regarding `CCC1=C(OC(=O)N(CC)CC)N2C(=O)OC(=NCc3ccccc3)[C@]2(C)[C@H]2C1=CC[C@H]1C(=O)N(CC)C(=O)[C@H]12`, the “activity change, positive = activation” value was -87.9%. On the same count and under the same terms, for `C/C=C/OC(=O)NC(c1ccccc1)[C@@]1(C(=O)OCC)CCCC1=O` (some centres undefined) the value was -71.4% [at 11.4 µM]. Turning to `COC(=O)[C@@H]1CC[C@H](C)[C@@H](c2ccc(C)cc2)N1C(=O)c1ccc(/C=N\OC[C@@H](C)[C@H](OCc2ccccc2)C(C)C)cc1`, the activity change, positive = activation is -66.5% [at 11.4 µM].

For another test, the target named is Cytochrome P450 2D6 (Homo sapiens) (UniProt P10635). As to the kind of experiment: qHTS Assay for Inhibitors and Substrates of Cytochrome P450 2D6 (AID 891). Further: nearly all actives have a fitted effect of over 60% in size. Further: potency means the concentration at half of the fitted maximal effect.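 On activity change, negative = inhibition: luciferin methyl ether substrate demethylated by CYP2D6 with NADPH regeneration; on the % scale 0 is the no-effect control and ±100 the full control effect.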 To be noted: recombinant CYP2D6, luciferin-ME EGE luminescence; series mostly up to 11.4 µM; activity change, negative = inhibition: at the top concentration. Summed up:
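Human CYP2D6 (5 nM) with 30 uM Luciferin-ME EGE (at Km) in 100 mM KPO4, compound preincubated 10 min, then NADPH regeneration system for 60 min at room temperature. Luciferin read by luminescence; normalized to 1.43 uM quinidine.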
Background: qHTS replaces the single test concentration by a dilution series.
Regarding `CCCCC#CC1C=CC(Oc2cc(OC)c(OC)c(OC)c2)C(COC(=O)OCC)O1` (centres undefined), the “activity change, negative = inhibition” value was -8.23%.

In the case of `CO[C@H]1COC(=O)[C@@H](Cc2ccccc2)NC(=O)[C@@H](C)COC(=O)CCC[C@@H]1C`, the “activity change, negative = inhibition” value was 25.6%.

On to `Cc1ccc(/C=C/C2=CC3(C)CC2(C)C(c2ccc(C)cc2)CC3=O)cc1` (centres undefined), for which the “activity change, negative = inhibition” value is -17.2%. Same read-out and setting: for `C=C(C)C(O)/C=C/c1ccc(C)cc1` (centres undefined) the value was 7.66%; for `C=CCOC(=O)C(C(C)=O)C(NC(=O)OC)c1ccc(Cl)cc1` (centres undefined), -2.31%. As for `COc1cccc([C@@H]2Oc3ccc(OC)cc3/C(=N/O[C@@H](C)CN3CCCc4nc(C)c(C)cc43)[C@@H]2O)c1`, the Potency is 3.98 µM (active).

Turning to `CCOC(c1cc(OC)cc([N+](=O)[O-])c1OC)C(C)C(OC)[C@@H](C)/C=C/CC(=O)OC` (some centres undefined), the “activity change, negative = inhibition” value was 11%. Turning to `O=C(/C=C\c1ccc2c(c1)OCO2)c1ccc(F)cc1`, the Potency is 2 µM (active).

On to `CO[C@H]1COC(=O)C/C=C\[C@H](C)[C@@H](NS(=O)(=O)c2ccc(C)cc2)COC(=O)C/C=C\[C@@H]1C`, for which the “activity change, negative = inhibition” value was 27.3%. As to `COc1cccc([C@H]2Oc3ccc(OC)cc3/C(=N\O[C@@H]3O[C@H](COC(C)=O)[C@H](OC(C)=O)[C@H](OC(C)=O)[C@H]3OC(C)=O)[C@@H]2O)c1`, the Potency is 3.16 µM (active). `C=CC[C@@H]1C=C[C@H](O/N=C(\C)CCN2CCCCc3nc(C)c(C)cc32)[C@H](CO)O1`: the Potency was 3.98 µM (active). The same measure, in the same setting: the same measure for `Nc1ccccc1C(=O)/C=C\c1ccc2c(c1)OCO2`: 3.16 µM (active).

`C=CCOC(=O)C(C(C)=O)C(NC(=O)OC)c1cccc(F)c1` (centres undefined): the “activity change, negative = inhibition” value was -10.9%.

On to `OCC1OC(c2ccc3c(c2)OCO3)C=CC1Oc1cc(Cl)cc(Cl)c1` (centres undefined), for which the Potency is 3.16 µM (active). Consider `CO/N=C(/C)CCC(=O)OC[C@@H]1O[C@H](C#Cc2ccccc2)C=C[C@@H]1Oc1ccc(C)cc1`, for which the “activity change, negative = inhibition” value is 23%. Same read-out and setting: the same measure for `C=C(C)C(O)/C=C/c1ccc(OC)cc1` (centres undefined): -20.1%. The same measure, in the same setting: for `COC(=O)C/C=C\[C@@H](C)[C@@H](/C=N\OC[C@@H](O)COCc1ccco1)NS(=O)(=O)c1ccc(C)cc1` the value was 21.3%. On the same count and under the same terms, for `C/C=C/OC(=O)NC(c1ccccc1)[C@@]1(C(=O)OCC)CCCC1=O` (some centres undefined) the value was -7.9%. Regarding `COC(=O)[C@@H]1CC[C@H](C)[C@@H](c2ccc(C)cc2)N1C(=O)c1ccc(/C=N\OC[C@@H](C)[C@H](OCc2ccccc2)C(C)C)cc1`, the Potency was 3.98 µM (active).

The target of a further test is Cytochrome P450 2C19 (Homo sapiens) (UniProt P33261). As to the kind of experiment: qHTS Assay for Inhibitors and Substrates of Cytochrome P450 2C19 (AID 899). Further: nearly all actives have a fitted effect of over 60% in size. Further: potency means the concentration at half of the fitted maximal effect. On activity, negative = inhibition: on the % scale 0 is the no-effect control and ±100 the full control effect. Particulars: recombinant CYP2C19, luciferin-H EGE luminescence; series mostly up to 11.4 µM; activity, negative = inhibition: at the top concentration. Summed up: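 NADPH-dependent conversion of Luciferin-H EGE (10uM, at KM) by 5nM enzyme in 50mM KPO4, 60 min at 37C following 10 min compound preincubation. Stopped with luciferin detection buffer; luminescence read after 20 min.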
Chain of Cytochrome P450 2C19 (Homo sapiens) (P33261 whole entry, looked up): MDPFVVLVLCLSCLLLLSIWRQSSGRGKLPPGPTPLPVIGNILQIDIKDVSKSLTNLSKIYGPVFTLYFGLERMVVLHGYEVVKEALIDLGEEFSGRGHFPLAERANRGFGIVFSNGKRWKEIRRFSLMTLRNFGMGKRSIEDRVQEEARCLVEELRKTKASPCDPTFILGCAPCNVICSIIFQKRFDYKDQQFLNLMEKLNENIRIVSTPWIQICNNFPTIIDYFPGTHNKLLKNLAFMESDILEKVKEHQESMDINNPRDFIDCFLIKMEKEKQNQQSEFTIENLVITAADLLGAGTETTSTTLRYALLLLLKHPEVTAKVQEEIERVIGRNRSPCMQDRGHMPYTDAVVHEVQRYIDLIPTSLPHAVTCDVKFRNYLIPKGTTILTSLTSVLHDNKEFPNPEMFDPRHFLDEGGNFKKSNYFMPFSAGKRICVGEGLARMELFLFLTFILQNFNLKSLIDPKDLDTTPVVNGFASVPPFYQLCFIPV
For the compound `CCCCC#CC1C=CC(Oc2cc(OC)c(OC)c(OC)c2)C(COC(=O)OCC)O1` (centres undefined), the “activity, negative = inhibition” value was -36.7%. Consider `C=C(C)C(O)/C=C/c1ccc(C)cc1` (centres undefined), for which the Potency was 5.01 µM (active). Same read-out and setting: the same measure for `C=CCOC(=O)C(C(C)=O)C(NC(=O)OC)c1ccc(Cl)cc1` (centres undefined): 0.251 µM (active); for `CCOC(c1cc(OC)cc([N+](=O)[O-])c1OC)C(C)C(OC)[C@@H](C)/C=C/CC(=O)OC` (some centres undefined): 1 µM (active). `C=CCOC(=O)C(C(C)=O)C(NC(=O)OC)c1cccc(F)c1` (centres undefined): the Potency is 0.1 µM (active). On the same count and under the same terms, for `OCC1OC(c2ccc3c(c2)OCO3)C=CC1Oc1cc(Cl)cc(Cl)c1` (centres undefined) the value was 0.0794 µM (active).
